Compounds without any hit were thinned out: in the full panel of roughly 83,000, 20% have a hit.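 Treatment: one concentration, 48 hours, 96-well format. Scoring: percent growth, with anything below 10 considered active.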 Unmarked numbers belong to inactive results. Activity calls are given as the source filed them.
Legend:
Assay in all cases: NCI-60 one-dose screen, 48 h (100 = growth as untreated, 0 = no growth, -100 = all killed)
Details in all cases: 10 µM unless noted
[1] = system: DU-145 prostate
[2] = system: K-562 leukemia
[3] = system: MALME-3M melanoma
[4] = system: MDA-MB-231 breast
[5] = system: RXF 393 renal
[6] = system: SF-268 CNS
[7] = system: SF-295 CNS
[8] = system: SF-539 CNS
[9] = system: UACC-257 melanoma
[10] = system: M14 melanoma
[11] = system: HCT-15 colon
[12] = system: HT29 colon
[13] = system: SNB-75 CNS
[14] = system: SNB-19 CNS
[15] = system: U251 CNS
[16] = system: SK-MEL-5 melanoma
[17] = system: UACC-62 melanoma
[18] = system: LOX IMVI melanoma
[19] = system: SK-MEL-28 melanoma
[20] = system: PC-3 prostate

Compound | growth [1] | growth [2] | growth [3] | growth [4] | growth [5] | growth [6] | growth [7] | growth [8] | growth [9] | growth [10] | growth [11] | growth [12] | growth [13] | growth [14] | growth [15] | growth [16] | growth [17] | growth [18] | growth [19] | growth [20]
CN1CCN(C(=O)C(C)(C)c2ccc(C(=O)Nc3cn4cc(-c5ccncc5)ccc4n3)cc2)CC1 | 16.1% | 10.2% | -11.9% (active) | 21.1% | -61.1% (active) | 9.95% (active) | 8.85% (active) | -1.81% (active) | 13% | 13.1% | 2.11% (active) | 6.49% (active) | -5.48% (active) | 9.14% (active) | 16% | -98.2% (active) | -31.3% (active) | -19.9% (active) | 7.28% (active) | –
O=C(Nc1cc(Cl)ccc1O)c1cccc(Nc2ccnc(C(F)(F)F)c2)c1 | 54.9% | 7.05% (active) | 53.1% | 34.1% | 65.8% | 55.2% | 2.92% (active) | 48.1% | 32.3% | 38.5% | 42.9% | 87.4% | 61.4% | 44% | 43.2% | 4.5% (active) | 15.5% | 38.5% | 88.1% | –
O=C1Nc2c(C(=O)O)cccc2/C1=N/c1n[nH]c(=S)s1 | 98.5% | 41.3% | 105% | 86.2% | 112% | 83.3% | 94.7% | 91.9% | 99.6% | 90.9% | 88.8% | 105% | 98.8% | 95.1% | – | 102% | 49.6% | 61.2% | 107% | 84.2%
CCC1S/C(=N\N=C(\C)c2cc3cc(Cl)ccc3o2)N(c2ccccc2)C1=O (stereo not given) | 131% | 92.2% | -3.03% (active) | 89.4% | 131% | 108% | 103% | 122% | 154% | 61.5% | 107% | 111% | 110% | 101% | – | 49.5% | 88.9% | 85.4% | 111% | 84.6%
Nc1nc(N)c2c(n1)NC(c1cccc(Nc3ccnc4cc(C(F)(F)F)ccc34)c1)CC(c1ccc(Br)cc1)=N2 (stereo not given) | 71.2% | 10.5% | 53.6% | 57.3% | 40.7% | 61.4% | 52% | 83.9% | 71.5% | 42.9% | 19.5% | 10.9% | 57.2% | 66.4% | 44.7% | 48.1% | 77.9% | 24.6% | 73.6% | –
CCCCC#Cc1c(I)n(C)c(=O)[nH]c1=O | 20.8% | -43.7% (active) | -85.4% (active) | -67.7% (active) | -81.7% (active) | 26.5% | 92.3% | 66.7% | -48.4% (active) | -7.41% (active) | -92.5% (active) | -75.3% (active) | 82.6% | 99.7% | – | 62.5% | -13.5% (active) | -63.7% (active) | -85.6% (active) | 60.2%
COc1ccc(/C=C/C(=O)c2cc(OC)c(OC)c(OC)c2)cc1OCC(=O)Nc1nc2ccc(OC(F)(F)F)cc2s1 | -30.3% (active) | 5.93% (active) | 26.8% | -16.1% (active) | -29.7% (active) | 9.91% (active) | 0.996% (active) | -58.4% (active) | 68.6% | 1.09% (active) | 11.7% | 20.1% | -33.1% (active) | 12.9% | – | 2.06% (active) | 60% | -22.9% (active) | 36.4% | 33.4%
O=C(/C=C/c1ccccc1)c1ccc(Nc2nc(Nc3ccc(F)cc3)nc(Nc3ccc(Cl)cc3)n2)cc1 | 97.7% | 70.9% | 109% | 81.5% | 134% | 88.1% | 69.3% | 97.2% | 110% | 81.2% | 86.7% | 83.5% | 95% | 101% | 78.9% | 79% | 100% | 85.1% | 90.9% | –
CCOC(=O)c1c(C)nc2c(c1N)/C(=C/c1ccc(OC)cc1)C(=O)N2Cc1ccccc1 | 60.7% | 46.5% | 64.5% | 57.8% | 71.4% | 62.3% | 68.7% | 87.5% | 49.6% | 71.3% | 41% | 34% | 73.3% | 77.7% | – | 61.8% | 48.8% | 55.6% | 78.5% | 58.4%
Cc1c2ccncc2c(C)c2c1c1cc(CO)ccc1n2C | -2.14% (active) | 6.77% (active) | -1.68% (active) | -8.51% (active) | 11.9% | 14.4% | 3.5% (active) | 17.2% | -39.2% (active) | -22.9% (active) | 4.02% (active) | -21.1% (active) | 13.3% | 1.5% (active) | – | 6.31% (active) | -54.2% (active) | -21% (active) | 5.47% (active) | 4.52% (active)
O=C1/C(=C\c2ccccn2)c2ccccc2N1c1c(Cl)cccc1Cl | -0.0912% (active) | 9.42% (active) | 67.3% | 15.7% | -35.2% (active) | 7.81% (active) | 12.3% | 1.27% (active) | 59.3% | -43.6% (active) | 12.6% | 10.8% | -28.2% (active) | 34.8% | – | 23.7% | 24.9% | -89.2% (active) | 14.6% | 31.4%
O=C(CCCCCNC(=O)c1cc(=O)c(O)co1)Nc1ccccc1 | 103% | 95.2% | 102% | 101% | 109% | 91.8% | 97.4% | 101% | 93.8% | 96.3% | 91.5% | 106% | 82.7% | 101% | – | 101% | 97.9% | 92.7% | 104% | 99.7%
COc1ccc(C(=O)/C=C/c2ccc(N3CCCCC3)cc2)cc1OC | 95.4% | 76% | 104% | 91.8% | 107% | 95.3% | 95.2% | 98.2% | 82.8% | 89.4% | 94.9% | 95.1% | 84.3% | 91.3% | – | 90.4% | 75.3% | 97.1% | 102% | 81%
N#CC1CCc2c(c(-c3ccc4nc(N)sc4c3)nc3ccc4[nH]ncc4c23)C1 (stereo not given) | 35.4% | 29.8% | 68.8% | 54.9% | 1.38% (active) | 63.1% | 23.1% | -0.136% (active) | 88.7% | 19.8% | 30% | 15.4% | 25.2% | 67.7% | – | 11.5% | 36.2% | 34.2% | 54.9% | 21.8%
C[C@H](CCCC(=O)NCC#CCN1CCN(C)CC1)[C@H]1CC[C@H]2[C@@H]3CC[C@@H]4CC(=O)CC[C@]4(C)[C@H]3CC[C@]12C | 102% | 57.9% | 65.7% | 102% | 86.3% | 95.5% | 106% | 78.6% | 96.3% | 85.1% | 78.6% | 32.2% | 89.8% | 102% | – | 90.7% | 97.7% | 86.7% | 89.3% | 77.1%

Source: PubChem BioAssay (NCI)
